The target of one assay is RA three-finger array, finger 2 TSWNLRS (synthetic construct (mouse Zif268 …, UniProt P08046 333-418, E352N;T354R;R355A;R377T;D379W;H380N;T382R;T383S;D407A;E408N;R409L;K410V)). Kind of assay: Zn; 100 nM beta-estradiol; yeast GFP reporter, 12 h induction, 3 biological replicates. Particulars: tags: estrogen receptor LBD - VP16 fusion (left out); vector residues GT and GS kept at the ends; dsDNA, one strand shown.
Consider GAGCAGAAG, for which the binding signal is 1.13 ± 0.189 mean GFP / mean GFP of Zif268 on its consensus site. The same measure, in the same setting: next, GAGCATAAG: 0.344 ± 0.012 mean GFP / mean GFP of Zif268 on its consensus site; GAGAAGAAG: 0.437 ± 0.032 mean GFP / mean GFP of Zif268 on its consensus site. For GAGGAGAAG, the binding signal is 0.103 ± 0.007 mean GFP / mean GFP of Zif268 on its consensus site.

In a further assay the target is RA three-finger array, finger 2 ASSNLRA (synthetic construct (mouse Zif268 …, UniProt P08046 333-418, E352N;T354R;R355A;R377A;D379S;H380N;T382R;T383A;D407A;E408N;R409L;K410V)). The assay is described as above. The settings on record: tags: estrogen receptor LBD - VP16 fusion (left out); vector residues GT and GS kept at the ends; dsDNA, one strand shown.
With GAGCAGAAG, the binding signal was 0.103 ± 0.004 mean GFP / mean GFP of Zif268 on its consensus site. The same measure, in the same setting: next, GAGCATAAG: 0.875 ± 0.05 mean GFP / mean GFP of Zif268 on its consensus site; GAGCACAAG: 0.225 ± 0.031 mean GFP / mean GFP of Zif268 on its consensus site.

The next assay deals with RA three-finger array, finger 2 RSGNLRS (synthetic construct (mouse Zif268 …, UniProt P08046 333-418, E352N;T354R;R355A;D379G;H380N;T382R;T383S;D407A;E408N;R409L;K410V)). The assay is described as above. The settings on record: tags: estrogen receptor LBD - VP16 fusion (left out); vector residues GT and GS kept at the ends; dsDNA, one strand shown.
For the sequence GAGCAGAAG, the binding signal is 0.997 ± 0.075 mean GFP / mean GFP of Zif268 on its consensus site. Take GAGCATAAG: the binding signal was 0.264 ± 0.005 mean GFP / mean GFP of Zif268 on its consensus site. Still for that read-out and setting: next, GAGCAAAAG: 0.138 ± 0.011 mean GFP / mean GFP of Zif268 on its consensus site. The same measure, in the same setting: the result for GAGAAGAAG reads 0.587 ± 0.052 mean GFP / mean GFP of Zif268 on its consensus site. On the same count and under the same terms, the result for GAGGAGAAG reads 0.149 ± 0.009 mean GFP / mean GFP of Zif268 on its consensus site.

Another assay concerns the target Zif268 (Egr1) fingers 1-3 (Mus musculus, UniProt P08046 333-418). The description is as above. The settings on record: dsDNA, one strand shown.
Turning to GCGTGGGTG, the binding signal is 0.878 mean GFP / mean GFP of Zif268 on its consensus site.

As to GCGTGGGCC, the binding signal is 0.147 mean GFP / mean GFP of Zif268 on its consensus site. On the same count and under the same terms, next, GCGTGGGAG: 0.755 mean GFP / mean GFP of Zif268 on its consensus site; GCGTGGGCG: 1 mean GFP / mean GFP of Zif268 on its consensus site; GCGTGGGGG: 0.059 mean GFP / mean GFP of Zif268 on its consensus site.

The target of the next assay is RA three-finger array, finger 2 QSGNLKS (synthetic construct (mouse Zif268 …, UniProt P08046 333-418, E352N;T354R;R355A;R377Q;D379G;H380N;T382K;T383S;D407A;E408N;R409L;K410V)). The assay is described as above. The settings on record: tags: estrogen receptor LBD - VP16 fusion (left out); vector residues GT and GS kept at the ends; dsDNA, one strand shown.
With GAGCAGAAG, the binding signal was 0.174 ± 0.003 mean GFP / mean GFP of Zif268 on its consensus site. GAGCATAAG: the binding signal is 0.226 ± 0.01 mean GFP / mean GFP of Zif268 on its consensus site.

Consider GAGCAAAAG, for which the binding signal was 0.463 ± 0.041 mean GFP / mean GFP of Zif268 on its consensus site. As to GAGCACAAG, the binding signal was 0.219 ± 0.008 mean GFP / mean GFP of Zif268 on its consensus site.

The values above are taken from PMC3919609, “Deep sequencing of large library selections allows computational discovery of diverse sets of zinc fingers that bind common targets”.
